# Laboratory results from the supplement of paper PMC6555819.
# Experiments:
# Assay in all cases: PBM binding z-score (relative to random genomic background probes); higher = stronger binding; sequences stand for … in GC…GCGATTGACAGCGTAGAATGAAGG
# [1] = tested on: FXR:RXRa (NR concentration 270 nM, RXRa partner concentration 90 nM)
# Procedure, shortened: (§1)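 Binding buffer was PBS pH 7.4 with 2% milk, 0.02% Triton X-100, 1 mM DTT, 0.2 mg/mL BSA and 0.4 mg/ml salmon testes DNA. In it, ligand-free nuclear receptor dimers were incubated 1 h on custom Agilent 4×180K protein-binding microarrays carrying double-stranded probes. Antibodies against each partner (one per run) detected binding, and z-scores were calculated against random background probes after regression normalization of scanned fluorescence.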
# [2] = tested on: LXRa:RXRa (NR concentration 270 nM, RXRa partner concentration 90 nM)
# Procedure, shortened: as §1
# [3] = tested on: LXRa homodimer (NR concentration 270 nM)
# Procedure, shortened: as §1
# [4] = tested on: LXRb:RXRa (NR concentration 270 nM, RXRa partner concentration 90 nM)
# Procedure, shortened: as §1
# [5] = tested on: LXRb homodimer (NR concentration 270 nM)
# Procedure, shortened: as §1
# [6] = tested on: PPARa:RXRa (NR concentration 270 nM, RXRa partner concentration 90 nM)
# Procedure, shortened: as §1
# [7] = tested on: PPARg:RXRa (NR concentration 180 nM, RXRa partner concentration 90 nM)
# Procedure, shortened: as §1
# [8] = tested on: PPARg:RXRa 270nM:90nM, anti-RXR (NR concentration 270 nM, RXRa partner concentration 90 nM)
# Procedure, shortened: as §1
# [9] = tested on: PPARg:RXRa 30nM:10nM, anti-RXR (NR concentration 30 nM, RXRa partner concentration 10 nM)
# Procedure, shortened: as §1
# [10] = tested on: PPARg:RXRa 90nM:30nM, anti-RXR (NR concentration 90 nM, RXRa partner concentration 30 nM)
# Procedure, shortened: as §1
# [11] = tested on: PPARg:RXRa DBDmut IVT, anti-RXR (DBD mutation: RXRa K156A/R161A, NR concentration 270 nM, RXRa partner concentration 90 nM)
# Procedure, shortened: as §1
# [12] = tested on: PPARg:RXRa IVT, anti-PPARg (NR concentration 270 nM, RXRa partner concentration 90 nM)
# Procedure, shortened: as §1
# [13] = tested on: PPARg DBDmut:RXRa IVT, anti-PPARg (DBD mutation: PPARg1 K132A/R137A, NR concentration 270 nM, RXRa partner concentration 90 nM)
# Procedure, shortened: as §1
# [14] = tested on: PPARg DBDmut IVT, anti-PPARg (DBD mutation: PPARg1 K132A/R137A, NR concentration 270 nM)
# Procedure, shortened: as §1
# [15] = tested on: PPARg homodimer (NR concentration 180 nM)
# Procedure, shortened: as §1
# [16] = tested on: PXR:RXRa (NR concentration 270 nM, RXRa partner concentration 90 nM)
# Procedure, shortened: as §1
# [17] = tested on: PXR homodimer (NR concentration 270 nM)
# Procedure, shortened: as §1
# [18] = tested on: RARa:RXR (NR concentration 270 nM, RXRa partner concentration 90 nM)
# Procedure, shortened: as §1
# [19] = tested on: RARa homodimer (NR concentration 270 nM)
# Procedure, shortened: as §1
# [20] = tested on: RARb:RXRa (NR concentration 270 nM, RXRa partner concentration 90 nM)
# Procedure, shortened: as §1
Sequence,PBM binding z-score [1],PBM binding z-score [2],PBM binding z-score [3],PBM binding z-score [4],PBM binding z-score [5],PBM binding z-score [6],PBM binding z-score [7],PBM binding z-score [8],PBM binding z-score [9],PBM binding z-score [10],PBM binding z-score [11],PBM binding z-score [12],PBM binding z-score [13],PBM binding z-score [14],PBM binding z-score [15],PBM binding z-score [16],PBM binding z-score [17],PBM binding z-score [18],PBM binding z-score [19],PBM binding z-score [20]
TCAGACAGGTGAAGGTACCTCAGGTACGCAGTCG,0.559,0.611,-0.182,0.0572,-0.29,1.13,0.642,1.8,3.41,2.54,1.89,0.885,0.0512,-0.186,0.265,0.248,-0.155,0.888,-0.298,0.914
GCTGCTAGGTTAGGTTGGTCAGCTAACGGGTACG,-0.39,-0.356,-0.358,-0.526,-0.743,-0.376,-0.306,-0.464,-0.769,-0.625,1,0.292,-1.46,-0.928,-0.465,-0.364,-0.359,-0.327,-0.345,0.767
ATCTCTATGTAACAAGTTCAGTGAAAGAGAGGAC,-0.00461,0.0801,0.289,0.189,0.769,0.267,0.597,0.532,0.31,0.575,-0.367,0.29,1.13,0.92,0.596,1.35,1.37,0.511,0.404,1.08
ATGTGTAGGTTAGCTGGGGTCATTCAGACTAGGC,4.6,5.92,2.89,4.92,2.24,4.77,2.38,3.24,1.16,2.54,2.74,3.09,1.93,2.25,3.23,6.41,5.39,6.36,2.17,3.25
GCTGCTGGGTCAGGTTGGTCAGCTAACGGGTACG,0.641,0.222,-0.341,0.236,-0.403,1.32,0.104,0.429,-0.561,0.0436,1.8,1.47,-0.97,-0.347,0.551,0.0327,-0.0848,0.539,-0.315,2.84
CGTCCAAGGTCAAGGTCCGTGAAAGAGACTCGAA,7.33,5.22,0.155,3.84,0.0848,5.79,5.02,5.3,1.9,3.92,3.62,3.88,0.152,-0.702,2.49,3.69,0.711,4.47,0.5,5.29
CCTTACGGGTCACTCCAGGCTATAGCATCGGAGT,4.45,5.59,-0.324,2.91,-0.145,4.07,2.95,3.31,0.716,1.9,2.55,3.11,-0.0425,-0.418,0.988,3.3,-0.213,3.16,0.0642,3.51
AGAACTAGGGCAATGAGTTGATAGCACGGGTGGC,-0.0132,-0.254,-0.285,-0.631,-0.61,2.48,4.11,3.2,1.29,2.41,7.38,6.72,1.02,0.615,0.447,0.226,0.366,0.000604,0.238,1.31
